# High-throughput results from PubChem.
# Hits are enriched below; roughly 3.3% of the tested compounds scored in any of these assays.
# AmpC detergent: blocks E. coli AmpC beta-lactamase in detergent assay | actives 0.041% (n = 370,000) | Potency, µM (series often up to 114 µM), inactives show at the highest dose activity change, negative = inhibition, usual class: inhibitors | AID 485294 | P00811 | AmpC hydrolysis of nitrocefin, absorbance 480 nm, 0.01% Triton;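 further: 0% = no-compound wells and -100% = no-enzyme wells; nearly all actives have a fitted effect of over 25% in size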
# Target sequence (P00811 whole entry, looked up): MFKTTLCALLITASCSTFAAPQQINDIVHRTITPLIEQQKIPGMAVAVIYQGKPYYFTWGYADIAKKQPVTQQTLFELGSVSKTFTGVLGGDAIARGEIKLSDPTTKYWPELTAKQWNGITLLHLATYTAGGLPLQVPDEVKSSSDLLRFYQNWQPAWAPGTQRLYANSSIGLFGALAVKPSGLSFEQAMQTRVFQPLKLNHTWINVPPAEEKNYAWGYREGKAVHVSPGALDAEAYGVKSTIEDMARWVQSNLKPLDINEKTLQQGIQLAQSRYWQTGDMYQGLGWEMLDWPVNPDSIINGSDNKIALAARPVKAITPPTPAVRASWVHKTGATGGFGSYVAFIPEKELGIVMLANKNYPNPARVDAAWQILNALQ
#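 20 mM phosphate pH 7.0 + 0.01% (detergent screen) or 0.0001% Triton X-100; 5.3 nM AmpC reagent; cpd preinc 15 min RT; nitrocefin (800 uM stock) to start; A480 q20 s × 4 min; Activity was normalised to no-enzyme and no-compound control wells.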
# Sm TGR inh: inhibitors of Schistosoma mansoni thioredoxin glutathione reductase; Potency, µM (doses to about 114 µM), for the others: top-dose activity change, negative = inhibition, most hits filed as inhibitors; actives 3% (n = 360,000); AID 485364; Q962Y6; purified TGR, DTNB reduction, TNB absorbance 405 nm; further: nearly all actives have a fitted effect of over 60% in size
#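 First, TGR (20 nM dispensed) and NADPH were mixed with compound. Second, a 15 min room-temperature incubation followed. Third, further NADPH and then DTNB were added to start the reaction. Finally, TNB absorbance was monitored kinetically.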
# AmpC no deterg: blocks E. coli AmpC beta-lactamase in detergent-free assay; actives 0.52% (n = 330,000); P00811; AmpC nitrocefin hydrolysis, absorbance 480 nm, 0.0001% Triton; Potency, µM (doses to about 57.1 µM), for the others: top-dose activity change, negative = inhibition, most hits filed as inhibitors;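 further: plate controls were no compound for no effect and no enzyme for full effect; nearly all actives have a fitted effect of over 20% in size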
#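 20 mM phosphate pH 7.0 + 0.01% (detergent screen) or 0.0001% Triton X-100; 5.3 nM AmpC reagent; cpd preinc 15 min RT; nitrocefin (800 uM stock) to start; A480 q20 s × 4 min; Activity was normalised to no-enzyme and no-compound control wells.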
# The depositor's hits bear a star; ? = inconclusive; . = not tested or not shown; [ ] = dose if it differs, or a comment. The call rests on the fitted dose curve; in most records, active means well fitted curve in the direction sought with a large enough effect; inconclusive means small, poorly fitted or top-dose-only effect, or another doubt; inactive means no such curve, though single readings can be large; an effect the other way counts as inactive or inconclusive. Unless noted, on the % scale 0 is the no-effect control and ±100 the full control effect; potency means the concentration at half of the fitted maximal effect.
SMILES,AmpC detergent,Sm TGR inh,AmpC no deterg
CCc1cc(C(=O)Nc2c(C)nn(Cc3ccc(C)cc3)c2C)no1,17%,1%,.
O=C(CC1C(=O)NCCN1C(=O)Nc1ccc(F)cc1)Nc1ccc(F)cc1 (stereo not drawn),1%,-1%,23%
CCOc1ccccc1NC(=O)c1nnn(CC(=O)Nc2ccccc2CC)c1N,3%,-8%,.
Cc1ccccc1Nc1nnc(-c2ccc(C)c(S(=O)(=O)N3CCCCC3)c2)c2ccccc12,9%,1%,.
Cc1oc(-c2ccccc2F)nc1CS(=O)(=O)CC(=O)NC1CCCC(C)C1C (stereo not drawn),-9%,-22%,86%
COc1ccc(NC(=O)COC(=O)C(NC(=O)c2ccc(C)cc2)C(C)C)cn1 (stereo not drawn),.,.,-10%
CCOc1ccc(CCNc2ncnc3onc(C)c23)cc1OCC,28%,9%,.
O=C(O)/C(=C\c1cccc(F)c1)c1ccc(S(=O)(=O)N2CCCC2)s1,1%,-11%,-14%
COc1ccc(-n2nc(C(=O)Nc3cccc(C)n3)c3c4ccccc4n(C)c3c2=O)cc1,3%,1%,.
COc1ccc(CCNC(=O)c2cn(C)c3ccc(S(=O)(=O)N(C)C)cc3c2=O)cc1OC,0%,8%,.
COc1ccccc1NC(=O)c1sc2nc(-c3ccco3)ccc2c1N,8%,?,-47%
CCOc1ccc(-n2ccnc2SCC(=O)Nc2ccc3c(c2)OCO3)cc1,0%,0%,.
O=C(O)CCCCCNC(=O)/C(=C\c1ccco1)NC(=O)c1ccco1,-4%,100µM*,-6%
CN(C)c1ncc(/C=C2/C(=O)NC(=S)N(C3CCCCC3)C2=O)cn1,-4%,.,-40%
COc1ccc(-c2nc3cc(NC(=O)c4ccc(C)cc4)ccc3o2)cc1Cl,-10%,-20%,.
COc1cc2c(cc1OC)C(c1ccccc1)N(C(=O)c1ccco1)CC2 (stereo not drawn),3%,-24%,92%
C#CCOCCOCCOCCNc1nc(N2CCN(C(=O)CCCCCCCCCCNC(=O)[C@H](CCCCN)n3cc(C)nn3)CC2)nc(N2CCN(C(=O)CCCCCCCCCCNC(=O)[C@@H]([C@H](C)CC)n3cc(CCCCCN)nn3)CC2)n1,-13%,25µM*,194%
O=c1c(C(c2ccc(Br)cc2)c2c(O)nc3n(c2=O)CCS3)c(O)nc2n1CCS2,5%,?,-49%
Cc1ccc(N2C(=O)C3ON(c4ccccc4)C(c4ccncc4)C3C2=O)cc1 (stereo not drawn),11%,16µM*,104%
CCc1ccc(CNC(=O)CCc2c(C)nn(-c3ccc(N4CCCC4)nn3)c2C)cc1,21%,-3%,.
O=[N+]([O-])c1ccc(O)c(C=Nc2ccc3oc(Cc4ccc(Cl)cc4)nc3c2)c1,4%,50µM*,-58%
CC(=O)N1CCN(S(=O)(=O)c2cccc(C(=O)N(C)Cc3ccc(C)o3)c2)CC1,?,40µM*,143%
CCCc1nn2c(=O)cc(COC(=O)c3ccccc3NC(=O)c3ccc(Cl)cc3)nc2s1,-13%,-1%,.
O=C(/C=C\NCC(=O)c1ccccc1)c1ccc2ccccc2c1,1%,?,-44%
CCOC(=O)C1=C(C)N(c2ccc(OC)cc2)C(=O)/C1=C\c1ccc(O)c(OCC)c1,3%,4.5µM*,-2%
SMILES,AmpC detergent,Sm TGR inh,AmpC no deterg
COc1ccc(N2C(=O)[C@@H]3[C@H](C2=O)[C@H](C(=O)c2ccc(OC(C)=O)cc2)N2N=CC=C[C@@H]32)cc1,-11%,?,156%
O=C(/C=C/c1ccco1)Nc1ccc(Oc2ccc(Cl)cc2)cc1,-1%,-36%,-58%
Cc1oc(-c2ccc(Cl)cc2)nc1CS(=O)CC(=O)NC1CCCCCC1 (stereo not drawn),-2%,10µM*,130%
Cc1ccc(-n2ncc3c(NCc4ccco4)ncnc32)cc1C,-1%,1%,-23%
O=C(C1=C[C@H](c2ccc3c(c2)OCO3)C[C@H](OCCCCO)O1)N1CCN(Cc2ccc3c(c2)OCO3)CC1,5%,0%,218%
O=C1C2Sc3[nH]c(=O)sc3C(c3ccccc3)C2C(=O)N1c1ccccc1 (stereo not drawn),-9%,-15%,18µM*
O=C(CSc1nnc(C2CC2)n1Cc1ccco1)NCC(F)(F)F,-9%,35µM*,-14%
Fc1ccccc1CSc1ccc(-c2ccco2)nn1,-8%,32µM*,-35%
COc1ccc(C(=O)N=c2sc3c(C)ccc(OC)c3n2C)cc1,?,-3%,1.1µM*
Cc1oc(-c2nc3ccccc3n2C)cc1C(=O)c1ccccc1,-2%,25µM*,-12%
